Molecules are shown by their SMILES. Screen size: about 190,000 compounds; about 1,300 (0.68%) were called active. Rule as the data show it: active = inhibition above about 50%; inactive = the rest. What follows is part of a selection rich in actives, with near analogues and random picks from the rest.

The target in the assay is Mannose-6-phosphate isomerase (Homo sapiens) (UniProt P34949). The assay is described as follows: MPI inhibition at elevated mannose 6-phosphate – biochemical, fluorescence intensity, high mannose 6-phosphate, primary screen (AID 1220). To be noted: recombinant PMI enzyme, coupled fluorescence intensity; at 20 µM; active compounds read high.
Chain of Mannose-6-phosphate isomerase (Homo sapiens) (P34949 whole entry, looked up): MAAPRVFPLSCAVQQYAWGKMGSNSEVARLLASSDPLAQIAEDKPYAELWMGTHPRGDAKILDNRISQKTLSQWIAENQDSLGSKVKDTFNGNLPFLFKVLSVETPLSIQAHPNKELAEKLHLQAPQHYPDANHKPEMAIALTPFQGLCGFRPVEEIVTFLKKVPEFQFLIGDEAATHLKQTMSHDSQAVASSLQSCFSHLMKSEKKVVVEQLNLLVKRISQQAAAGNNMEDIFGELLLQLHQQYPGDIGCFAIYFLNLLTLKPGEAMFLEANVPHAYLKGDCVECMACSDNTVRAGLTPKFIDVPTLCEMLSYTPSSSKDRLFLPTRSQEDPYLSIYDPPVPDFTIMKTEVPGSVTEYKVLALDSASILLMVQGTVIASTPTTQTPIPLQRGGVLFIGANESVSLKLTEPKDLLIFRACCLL
The term inhibition denotes the drop in the measured response relative to a control, in per cent. For `Cc1nc2ccc(NC(=O)NCCO)cc2s1`, the inhibition was 3.3% (inactive). The value for `CCOC(=O)C1=C(CC)OC(N)=C(C#N)C1c1cccs1` (stereo not given) was 4.7% (inactive); that for `CCOc1ccc(C(=O)NCC(=O)Nc2ccc(N3CCOCC3)cc2)cc1OCC` was 3.6% (inactive). Take `Cc1ccc(NS(=O)(=O)c2ccc(Br)s2)nc1`: the inhibition is 66.2% (active). Consider `Cc1ccc(OCCn2cnc3ccccc3c2=O)c([N+](=O)[O-])c1`, for which the inhibition is 0.1% (inactive). On to `COc1ccc(CN2CCN(C(=O)CC(C)C)CC2)cc1OC`, for which the inhibition was -3.1% (inactive).

In the case of `CCC(C)(C(=O)NC1CCCCC1)N(C(=O)C1CCC(=O)N1)c1ccc(C)cc1` (stereo not given), the inhibition was -0.7% (inactive). With `CC1CCN(CC(=O)Nc2sc3c(c2C#N)CCC3)CC1`, the inhibition is -6.5% (inactive). `Cc1cc(O)ccc1Nc1nc(-c2sc(N)nc2C)cs1`: the inhibition was 2% (inactive). The value for `CC(C)NC(=O)COc1ccccc1C#N` was -4.6% (inactive); that for `Cc1ccc(S(=O)(=O)/N=C2/C=C(C3C(=O)CC(C)(C)CC3=O)C(=O)c3ccccc32)cc1` was -3.6% (inactive); that for `C/C(CCc1ccco1)=N\NC(=O)CNc1c(Br)cc(Br)cc1Br` was -2.7% (inactive). With `CC(C)CCNC(=O)C(CC(C)C)N(Cc1ccc2c(c1)OCO2)C(=O)c1snc(C(N)=O)c1N` (stereo not given), the inhibition is 51% (active). The value for `COc1ccccc1OCC(=O)Nc1ccccn1` was 1.4% (inactive); that for `CC(C)C(=O)NC(Nc1cccc2cccnc12)C(Cl)(Cl)Cl` (stereo not given) was 41.4% (inactive); that for `Cc1ccc(Oc2ccc(Cl)cc2N)cc1` was -7.7% (inactive). Take `CCc1cccc(NC(=O)c2snc3c(=O)[nH]cnc23)c1`: the inhibition was 7.2% (inactive). Take `COc1ccc(N2CCN(C(=O)c3ccc(SC)cc3OC)CC2)cc1`: the inhibition is 21.7% (inactive).

As for `CCCCNC(=O)CSc1nc2ccccc2c(=O)n1C1CCCC1`, the inhibition was 0.1% (inactive). Regarding `CC(C)(C)NC(=S)NCc1ccc2c(c1)OCO2`, the inhibition is -10.4% (inactive). Regarding `NC(=O)C1(N2CCCCC2)CCN(CC(=O)Nc2cc(Cl)ccc2Cl)CC1`, the inhibition is 7.2% (inactive).

For the compound `OCCN1CCN(Cc2cc(Cl)c3cccnc3c2O)CC1`, the inhibition was 48.3% (inactive).

With `N#CC1=C(N)Oc2cc(O)ccc2C1c1cccs1` (stereo not given), the inhibition is 10.1% (inactive). For `CCN(CC)c1ccc(N=Cc2cc(Br)ccc2O)cc1`, the inhibition is 63.1% (active). For `CCCCNc1nc(CC)c2c(c1C#N)CCCC2`, the inhibition is -5.9% (inactive). The value for `CN(C)c1ccc(NC(=O)c2cn(-c3ccccc3)nc2-c2cccs2)cc1` was 13.7% (inactive). Turning to `OCCNCC(O)Cn1ccc2ccccc21` (stereo not given), the inhibition was 12% (inactive). Regarding `CC(C)c1ccc(C2=C(O)c3ccccc3C(=O)C2=O)cc1`, the inhibition was 22.2% (inactive). Then `OCC[C@@H]1C[C@@H](O)[C@H](O)[C@]2(CCCCO2)O1`, with 0.7% (inactive); and `CCN(CC)C(=S)SCC(=O)c1ccccc1`, with 7.7% (inactive). The value for `CCN1CCN(C2=CC3=CC(=C(C#N)C#N)CCC3CC2)CC1` (stereo not given) was 59.6% (active); that for `CC1CC(C)CN(CC(=O)c2cccs2)C1` (stereo not given) was -20.3% (inactive). Then `Cc1ccc(C(=O)N2CCOCC2)cc1S(=O)(=O)Nc1cccc(C)c1C`, with -7% (inactive). Take `CC(CCc1ccccc1)NC(=O)C(=O)N1CCOCC1` (stereo not given): the inhibition was 0.1% (inactive).

In the case of `CC1CC(C)CN(CC(=O)NC(c2ccccc2)c2ccccc2)C1` (stereo not given), the inhibition is -6.3% (inactive). The value for `O=C(CSc1ncccn1)Nn1cnnc1` was -0.7% (inactive); that for `O=C(O)C1=C[C@@H](c2ccc3c(c2)OCO3)C[C@@H](OCCCCO)O1` was 4% (inactive); that for `CCOC(=O)c1c(-c2ccc(C)s2)csc1NC(=O)c1cccs1` was -3.8% (inactive).

As for `CN1/C(=C\C(=O)c2ccco2)c2ccccc2CC1(C)C`, the inhibition is -4.8% (inactive). Regarding `O=C(CCCCn1c(=O)c2ccccc2n(CC(=O)Nc2cccc(F)c2)c1=O)NCc1ccco1`, the inhibition was 9.4% (inactive). For the compound `Cc1cc(C)c(S(=O)(=O)/N=C2/C=C(SCC(=O)O)C(=O)c3ccccc32)cc1C`, the inhibition is -32.3% (inactive).

Consider `Cc1cc(C)nc(-n2nc(C)cc2NC(=O)CN2CCCC(C)C2)n1` (stereo not given), for which the inhibition was 4.4% (inactive). Consider `CC(C)(C)NC(=O)CSc1nc(N)cc(=O)[nH]1`, for which the inhibition is 0.4% (inactive).

Take `O=C(CSc1c2c(nc3cc(Cl)ccc13)CCCC2)NCCN1CCOCC1`: the inhibition was 2.2% (inactive). On to `COc1ccccc1N=Cc1c(C)[nH]n(-c2ccc(C)cc2C)c1=O`, for which the inhibition was 11.1% (inactive).

As to `Cc1cccc[n+]1C1C(c2ccccc2)C(C#N)=C(C(=C=[N-])C#N)NC1(O)C1CC1` (stereo not given), the inhibition is 50.8% (active). Consider `COc1cc(OC)c2c(c1)OC(c1ccc(OC)c(OC)c1)C(O)C2=O` (stereo not given), for which the inhibition was 1.6% (inactive). `CN1CCN(CC(C)(C)NS(=O)(=O)c2ccc(Cl)cc2)CC1`: the inhibition was 3.4% (inactive). On to `COc1ccc(C=O)cc1COc1ccccc1F`, for which the inhibition was 8.1% (inactive). Then `O=C(Cc1csc(N2CCOCC2)n1)N/N=C/c1ccc(Cl)cc1Cl`, with 4.5% (inactive); and `COc1ccc([N+](=O)[O-])cc1COc1cc(C)cc2oc(=O)cc(-c3ccccc3)c12`, with 58% (active); and `C=CCSc1nnc(NC(=O)c2cn(CC)c3nc(C)ccc3c2=O)s1`, with -1.9% (inactive). The value for `Cc1nc(NC(=O)CN(C)S(=O)(=O)c2ccc(Br)cc2)sc1C` was 1.7% (inactive); that for `CCOC(=O)C(Cc1ccc(Cl)cc1Cl)c1ccno1` (stereo not given) was 0.3% (inactive); that for `Cn1nnnc1NCc1ccc(Cl)cc1` was -7.1% (inactive). For the compound `COc1cc(CN2CCN(Cc3ccc([N+](=O)[O-])cc3)CC2)c([N+](=O)[O-])cc1OC`, the inhibition is 56.3% (active). Consider `Cc1cc(=O)oc(C)c1C(=O)OCC(=O)c1ccc2ccccc2c1`, for which the inhibition was -11.8% (inactive). As for `Cc1ccccc1-n1c(SC/C(O)=C(\C#N)c2nc3ccccc3[nH]2)nnc1-c1ccncc1`, the inhibition was 20.6% (inactive). For the compound `O=C(Nc1ccccc1OC(F)F)c1ccccc1`, the inhibition is 9.2% (inactive). As to `O=C(Nc1cccc(N=Cc2cc(Br)cc(Br)c2O)c1)c1ccco1`, the inhibition was 53.4% (active). As for `CCOC(=O)N1CCC(N2C(=O)c3ccccc3C2Nc2cc(Cl)c(OC)cc2OC)CC1` (stereo not given), the inhibition is 21.3% (inactive).

Consider `Cc1ccc(C(=O)Nc2ccc(C(=O)N3CCCCC3C)cc2)cc1` (stereo not given), for which the inhibition was 1% (inactive). Take `CN1/C(=C/c2cc[n+](C)c3ccccc23)C=Cc2ccccc21`: the inhibition was 58% (active). The value for `Cc1cccc(NC(=O)NCC(F)(F)F)n1` was -6.3% (inactive); that for `CCCC(C(=O)NC1CCCC1)N(Cc1ccc2c(c1)OCO2)C(=O)c1snc(C(N)=O)c1N` (stereo not given) was -8.2% (inactive).

Consider `C=CCn1c(SCC(=O)Nc2ccc3c(c2)OCO3)nnc1-c1ccccc1`, for which the inhibition is 25.6% (inactive). With `Cc1nc(SCC(=O)c2ccccc2)n[nH]1`, the inhibition was 51.2% (active). As for `O=c1c2ccccc2c2ccccc2c(=O)n1-c1ccccc1`, the inhibition was -1.1% (inactive).

With `CCN(CC)c1cc(C)c2cc(NC(=O)c3cccs3)ccc2n1`, the inhibition was 10.3% (inactive). The value for `Cc1cc(N=Cc2c(O)ccc3ccccc23)no1` was 66.9% (active); that for `NC(=O)Nn1c(CCC(=O)O)ccc1-c1ccc(Br)cc1` was -6.3% (inactive). Regarding `Cc1cc(=O)n(CCCO)c(O)c1C#N`, the inhibition is 37.6% (inactive).

As for `COc1ccc(CC(=O)NC(=S)Nc2ccc(S(N)(=O)=O)cc2)cc1`, the inhibition was -5.8% (inactive). Then `CCn1c(=O)c(C(=O)CN2CCN(S(=O)(=O)c3ccccc3)CC2)c(N)n(Cc2ccccc2)c1=O`, with 0.5% (inactive); and `CCOC(=O)c1c(-c2cccc([N+](=O)[O-])c2)csc1N`, with 50.3% (active).

As for `Cc1ccc(OCCOc2ccc(Br)cc2/C=N\NC(N)=O)cc1`, the inhibition is 4% (inactive).

With `Cc1ccc(C2=NC(=O)/C(=C/c3cc(O)c(O)c(Br)c3)S2)cc1`, the inhibition is 53.2% (active). Regarding `Cc1ccc(-n2nc3ccc(NC(=O)C(C)C)cc3n2)cc1`, the inhibition is 13.3% (inactive). Turning to `CCn1c2ccccc2c2cc(NC(=O)CCCN3C(=O)CCC3=O)ccc21`, the inhibition is -9.6% (inactive). Then `Cc1cc(NC(=O)CCCC(=O)NCc2cccs2)no1`, with 3.8% (inactive); and `Cc1ccc2cc(C=O)c(Cl)nc2c1`, with 39.8% (inactive). `O=C(N/C(=C/c1cccs1)c1nc2ccccc2[nH]1)c1ccccc1`: the inhibition was -4.7% (inactive). For `Nc1[nH]ncc1-c1ccc(Cl)cc1`, the inhibition is -1.5% (inactive). The value for `COc1ccc(S(=O)(=O)NCCOc2ccccc2)cc1-n1cnnn1` was 7.4% (inactive); that for `COc1ccc(-n2ccnc2SCC(=O)NCc2ccco2)c(OC)c1` was 5.5% (inactive). Regarding `COc1cccc(C2CC(=O)NC3=C2C(=O)CCC3)c1` (stereo not given), the inhibition was -0.9% (inactive). As for `COc1ccc(N/C(C)=C/C(=O)c2ccccc2)cc1`, the inhibition is 14.3% (inactive). Take `Cc1cc(C)c(S(=O)(=O)/N=C2/C=C(Sc3ncn[nH]3)C(=O)c3ccccc32)cc1C`: the inhibition is 90.3% (active). With `Cn1nc(-c2ccc(C(=O)O)cc2)c2ccccc2c1=O`, the inhibition is -4.7% (inactive). For the compound `CCN(Cc1ccccc1)C(=O)Cn1cc2c(n1)CCCC2`, the inhibition is 10.5% (inactive). Then `COc1ccc([N+](=O)[O-])cc1NC(=O)CC(c1ccccc1)c1ccccc1`, with 7.4% (inactive); and `NC(=O)c1cccc(S(=O)(=O)N2CC(c3ccccc3)CC2=O)c1` (stereo not given), with 5.1% (inactive); and `Cc1ccc2nc(C)/c(=N\O)c(C)nc2c1`, with 2.2% (inactive). Then `CN(C)N1C(N)=C(C#N)C(c2ccccc2)C2=C1CCCC2=O` (stereo not given), with 42.1% (inactive); and `O=C1CC(NCc2ccc3c(c2)OCO3)C(=O)N1CCc1ccccc1` (stereo not given), with 1% (inactive); and `CCOC(=O)C1=C(CSc2nc(C)cc(C)c2C#N)OC(N)=C(C#N)C1c1cccs1` (stereo not given), with 55.7% (active). For the compound `COc1ccc(OC)c(NC(=O)NC2(C(F)(F)F)Oc3ccccc3O2)c1`, the inhibition is 58% (active).

As to `Cc1ccc2nc(SC(C(=O)c3ccccc3)c3ccccc3)nc(C)c2c1` (stereo not given), the inhibition is 1.4% (inactive). With `COc1ccc(C(=O)ON=C2C=C(C)C(=O)C(C)=C2)cc1`, the inhibition is 40.1% (inactive). `CC(=O)Cc1cc(O)c2ccccc2c1OC(=O)c1ccccc1`: the inhibition was 68.6% (active).
